# Assay results from the supplement of paper PMC12819154, “High-throughput peptide-centric local stability assay extends protein–ligand identification to membrane proteins, tissues and bacteria” (Nature Structural & Molecular Biology, 2025).
# Compound: CN[C@@H]1C[C@H]2O[C@@](C)([C@@H]1OC)n1c3ccccc3c3c4c(c5c6ccccc6n2c5c31)C(=O)NC4 [staurosporine]
# Test: log2 fold change of tryptic peptide abundance, ligand vs vehicle (limited proteolysis) (log2 ratio); higher = more trypsin-susceptible (destabilized)
# Details: ligand concentration: 20 uM; sample: mouse liver crude lysate; replicate design: treated separately
# UniProt Q7TT50, sequence (Q7TT50 whole entry): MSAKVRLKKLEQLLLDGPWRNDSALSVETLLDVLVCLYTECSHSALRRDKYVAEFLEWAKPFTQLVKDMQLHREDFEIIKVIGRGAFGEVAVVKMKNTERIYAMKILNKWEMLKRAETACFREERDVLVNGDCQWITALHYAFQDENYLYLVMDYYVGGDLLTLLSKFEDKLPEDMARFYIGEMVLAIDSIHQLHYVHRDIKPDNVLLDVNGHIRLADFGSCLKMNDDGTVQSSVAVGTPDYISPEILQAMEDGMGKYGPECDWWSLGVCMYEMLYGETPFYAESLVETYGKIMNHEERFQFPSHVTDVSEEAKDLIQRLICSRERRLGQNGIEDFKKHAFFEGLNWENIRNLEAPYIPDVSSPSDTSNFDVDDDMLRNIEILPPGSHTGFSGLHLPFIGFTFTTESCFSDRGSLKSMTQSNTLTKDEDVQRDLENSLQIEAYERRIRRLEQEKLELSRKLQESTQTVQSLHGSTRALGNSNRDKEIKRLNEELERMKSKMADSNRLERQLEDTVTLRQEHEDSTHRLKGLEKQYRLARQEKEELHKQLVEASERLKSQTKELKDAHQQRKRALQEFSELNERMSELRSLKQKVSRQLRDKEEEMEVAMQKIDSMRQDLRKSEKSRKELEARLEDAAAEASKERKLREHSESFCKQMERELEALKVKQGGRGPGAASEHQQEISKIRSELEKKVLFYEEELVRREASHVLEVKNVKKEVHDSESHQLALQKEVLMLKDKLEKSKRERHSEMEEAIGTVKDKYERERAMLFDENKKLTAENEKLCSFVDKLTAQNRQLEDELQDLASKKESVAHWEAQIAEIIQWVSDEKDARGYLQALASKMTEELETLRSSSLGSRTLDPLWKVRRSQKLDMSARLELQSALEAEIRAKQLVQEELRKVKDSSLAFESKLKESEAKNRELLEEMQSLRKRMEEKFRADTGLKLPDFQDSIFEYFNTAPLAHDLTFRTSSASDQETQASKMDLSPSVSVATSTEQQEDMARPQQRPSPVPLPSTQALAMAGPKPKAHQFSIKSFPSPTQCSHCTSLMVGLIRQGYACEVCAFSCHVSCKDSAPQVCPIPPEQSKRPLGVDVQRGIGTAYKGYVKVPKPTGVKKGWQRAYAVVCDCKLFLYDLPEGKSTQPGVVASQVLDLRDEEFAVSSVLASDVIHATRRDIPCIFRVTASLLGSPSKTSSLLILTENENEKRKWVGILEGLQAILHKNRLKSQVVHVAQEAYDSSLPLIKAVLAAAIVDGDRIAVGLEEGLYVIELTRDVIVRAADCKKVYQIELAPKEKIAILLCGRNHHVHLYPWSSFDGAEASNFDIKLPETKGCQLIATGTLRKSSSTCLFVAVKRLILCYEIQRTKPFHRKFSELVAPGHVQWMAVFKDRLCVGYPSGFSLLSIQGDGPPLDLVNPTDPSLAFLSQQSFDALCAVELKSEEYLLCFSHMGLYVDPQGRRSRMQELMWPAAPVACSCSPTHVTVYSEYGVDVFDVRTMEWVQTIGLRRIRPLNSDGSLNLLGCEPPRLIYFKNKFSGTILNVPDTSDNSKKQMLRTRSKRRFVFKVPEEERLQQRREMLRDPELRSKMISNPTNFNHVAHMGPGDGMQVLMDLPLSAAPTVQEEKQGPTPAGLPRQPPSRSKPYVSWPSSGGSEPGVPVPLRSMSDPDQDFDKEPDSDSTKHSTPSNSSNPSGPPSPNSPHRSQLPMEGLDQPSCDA
# UniProt Q9R257, sequence (Q9R257 whole entry): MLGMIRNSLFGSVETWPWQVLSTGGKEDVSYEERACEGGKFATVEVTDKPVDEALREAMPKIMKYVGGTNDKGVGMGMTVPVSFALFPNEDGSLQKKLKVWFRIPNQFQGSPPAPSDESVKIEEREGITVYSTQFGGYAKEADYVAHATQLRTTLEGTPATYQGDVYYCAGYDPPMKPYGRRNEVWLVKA
# UniProt P47802, sequence (P47802 whole entry): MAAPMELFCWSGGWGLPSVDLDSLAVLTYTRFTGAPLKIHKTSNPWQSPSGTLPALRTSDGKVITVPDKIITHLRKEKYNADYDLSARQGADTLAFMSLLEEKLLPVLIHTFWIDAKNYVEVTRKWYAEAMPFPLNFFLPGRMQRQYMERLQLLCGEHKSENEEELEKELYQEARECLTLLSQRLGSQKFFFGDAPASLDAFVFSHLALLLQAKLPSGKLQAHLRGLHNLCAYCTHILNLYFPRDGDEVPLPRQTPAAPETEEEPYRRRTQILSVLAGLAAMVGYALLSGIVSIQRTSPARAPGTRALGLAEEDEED
# UniProt O89023, sequence (O89023 whole entry): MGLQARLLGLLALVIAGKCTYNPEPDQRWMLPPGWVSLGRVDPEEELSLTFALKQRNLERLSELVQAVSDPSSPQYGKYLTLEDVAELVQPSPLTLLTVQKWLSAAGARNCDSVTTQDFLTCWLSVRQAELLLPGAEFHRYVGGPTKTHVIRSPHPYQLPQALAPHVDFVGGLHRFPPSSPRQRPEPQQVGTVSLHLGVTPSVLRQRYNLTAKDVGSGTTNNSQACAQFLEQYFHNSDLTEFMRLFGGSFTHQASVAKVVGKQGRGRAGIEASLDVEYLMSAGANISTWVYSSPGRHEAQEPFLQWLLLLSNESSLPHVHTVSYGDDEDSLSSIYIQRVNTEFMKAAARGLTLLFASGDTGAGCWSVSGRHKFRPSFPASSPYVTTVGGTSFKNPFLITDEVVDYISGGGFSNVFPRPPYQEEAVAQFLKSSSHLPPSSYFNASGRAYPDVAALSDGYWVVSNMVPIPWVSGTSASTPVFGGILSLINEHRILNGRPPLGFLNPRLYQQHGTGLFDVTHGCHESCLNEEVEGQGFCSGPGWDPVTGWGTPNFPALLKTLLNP
# UniProt Q8BW96, sequence (Q8BW96 whole entry): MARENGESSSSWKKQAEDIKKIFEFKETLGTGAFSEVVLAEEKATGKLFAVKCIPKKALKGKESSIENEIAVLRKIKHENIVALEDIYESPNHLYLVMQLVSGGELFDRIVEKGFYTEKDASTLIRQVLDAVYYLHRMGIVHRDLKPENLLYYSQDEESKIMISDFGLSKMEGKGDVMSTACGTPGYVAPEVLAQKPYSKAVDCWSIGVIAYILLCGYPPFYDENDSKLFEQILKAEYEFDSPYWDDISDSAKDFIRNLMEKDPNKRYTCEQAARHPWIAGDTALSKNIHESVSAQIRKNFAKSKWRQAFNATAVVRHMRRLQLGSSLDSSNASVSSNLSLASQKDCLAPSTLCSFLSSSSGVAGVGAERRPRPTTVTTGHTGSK
# UniProt P98154, sequence (P98154 whole entry): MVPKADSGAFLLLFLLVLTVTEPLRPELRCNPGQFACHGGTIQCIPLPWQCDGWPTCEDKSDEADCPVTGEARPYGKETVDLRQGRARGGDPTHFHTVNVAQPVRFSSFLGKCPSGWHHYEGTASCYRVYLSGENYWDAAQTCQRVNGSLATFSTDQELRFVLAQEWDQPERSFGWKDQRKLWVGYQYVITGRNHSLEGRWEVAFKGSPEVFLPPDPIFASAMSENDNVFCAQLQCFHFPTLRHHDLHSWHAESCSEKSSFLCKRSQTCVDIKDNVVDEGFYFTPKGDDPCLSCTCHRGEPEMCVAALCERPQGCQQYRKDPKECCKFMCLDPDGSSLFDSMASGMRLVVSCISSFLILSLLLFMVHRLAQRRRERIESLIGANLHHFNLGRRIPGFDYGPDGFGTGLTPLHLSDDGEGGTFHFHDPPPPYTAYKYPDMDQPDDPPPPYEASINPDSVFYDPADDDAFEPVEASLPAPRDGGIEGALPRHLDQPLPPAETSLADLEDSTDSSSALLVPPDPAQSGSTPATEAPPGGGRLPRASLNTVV
# UniProt Q8VDM4, sequence (Q8VDM4 whole entry): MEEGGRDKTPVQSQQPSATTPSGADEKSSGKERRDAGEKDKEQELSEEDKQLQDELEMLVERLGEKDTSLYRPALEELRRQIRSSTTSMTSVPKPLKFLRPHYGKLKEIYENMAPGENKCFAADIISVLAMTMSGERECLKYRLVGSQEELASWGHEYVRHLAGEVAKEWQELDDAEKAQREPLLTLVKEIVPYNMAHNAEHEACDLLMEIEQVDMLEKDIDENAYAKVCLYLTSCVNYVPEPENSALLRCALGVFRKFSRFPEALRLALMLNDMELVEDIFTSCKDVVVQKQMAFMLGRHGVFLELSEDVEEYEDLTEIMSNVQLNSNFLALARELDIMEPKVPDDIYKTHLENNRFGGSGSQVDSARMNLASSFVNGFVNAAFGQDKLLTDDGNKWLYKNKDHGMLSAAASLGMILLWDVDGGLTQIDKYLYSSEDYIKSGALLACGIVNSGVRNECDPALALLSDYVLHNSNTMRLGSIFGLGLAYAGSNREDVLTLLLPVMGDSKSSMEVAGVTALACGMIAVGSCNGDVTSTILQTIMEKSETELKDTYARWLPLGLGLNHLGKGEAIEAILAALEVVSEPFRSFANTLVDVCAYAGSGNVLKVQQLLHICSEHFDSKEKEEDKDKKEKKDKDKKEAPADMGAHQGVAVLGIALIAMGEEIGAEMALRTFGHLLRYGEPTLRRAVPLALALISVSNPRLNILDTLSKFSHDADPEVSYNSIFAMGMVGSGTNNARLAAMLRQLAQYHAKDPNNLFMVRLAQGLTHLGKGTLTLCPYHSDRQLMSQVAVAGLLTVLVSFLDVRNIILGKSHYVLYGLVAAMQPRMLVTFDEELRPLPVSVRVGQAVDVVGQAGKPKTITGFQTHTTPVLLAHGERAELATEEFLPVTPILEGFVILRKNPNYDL
# UniProt Q8C0K5, sequence (Q8C0K5 whole entry): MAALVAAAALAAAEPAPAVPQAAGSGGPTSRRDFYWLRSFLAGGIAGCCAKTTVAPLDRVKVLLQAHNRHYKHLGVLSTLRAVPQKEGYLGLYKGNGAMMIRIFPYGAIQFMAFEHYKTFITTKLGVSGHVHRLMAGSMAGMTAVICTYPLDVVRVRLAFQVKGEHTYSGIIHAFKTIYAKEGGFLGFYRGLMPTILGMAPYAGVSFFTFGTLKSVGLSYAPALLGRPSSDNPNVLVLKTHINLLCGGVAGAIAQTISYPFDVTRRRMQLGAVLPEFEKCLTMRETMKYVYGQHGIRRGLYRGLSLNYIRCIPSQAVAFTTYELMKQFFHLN
row,Target,log2 fold change
1,"UniProt Q61037 (peptide sequence: DFVPYITK, peptide start residue: 907)",-0.612
2,"UniProt O89079 (peptide sequence: KYGVVLDEIKPSSAPELQAVR, peptide start residue: 65)",-0.856
3,"UniProt Q99PV0 (peptide sequence: VESHFDLELR, peptide start residue: 677)",0.478
4,"UniProt Q8VDM4 (peptide sequence: SETELKDTYAR, peptide start residue: 546)",-1.29
5,"UniProt Q9R233 (peptide sequence: GKGHLLLAATPGLAGR, peptide start residue: 215)",-1.39
6,"UniProt Q99LC5 (peptide sequence: TIYAGNALCTVK, peptide start residue: 147)",0.35
7,"UniProt P52332 (peptide sequence: NVLVESEHQVK, peptide start residue: 1007)",-2.98
8,"UniProt P05132 (peptide sequence: CGKEFTEF, peptide start residue: 344)",2.36
9,"UniProt Q61578 (peptide sequence: NVINTFTQTAR, peptide start residue: 94)",0.834
10,"UniProt Q3U214 (peptide sequence: YFLEMQDKLER, peptide start residue: 260)",0.698
11,"UniProt Q8R0Y8 (peptide sequence: MQTAGVTGHQHGSILSTLR, peptide start residue: 254)",0.401
12,"UniProt Q9DCZ4 (peptide sequence: TQLEENISQLR, peptide start residue: 58)",0.253
13,"UniProt P26443 (peptide sequence: HYSEAAADREDDPNFFK, peptide start residue: 52)",0.262
14,"UniProt Q91YQ1 (peptide sequence: STVGVDFALK, peptide start residue: 38)",0.602
15,"UniProt Q9QZL0 (peptide sequence: DLKPSNILLDPELHAK, peptide start residue: 143)",-1.1
16,"UniProt Q7TT50 (peptide sequence: FQFPSHVTDVSEEAK, peptide start residue: 300)",-1.06
17,"UniProt Q8BW96 (peptide sequence: IMISDFGLSK, peptide start residue: 161)",-1.32
18,"UniProt Q61694 (peptide sequence: EIILNAHEEEHR, peptide start residue: 136)",-0.448
19,"UniProt Q6PDI5 (peptide sequence: NLTSNMWR, peptide start residue: 1165)",0.284

row,Target,log2 fold change
1,"UniProt Q61083 (peptide sequence: LLGQGAFGR, peptide start residue: 361)",-1.9
2,"UniProt O70318 (peptide sequence: RVTPLPFQPQASSHETLNVVEEK, peptide start residue: 654)",-0.88
3,"UniProt O55125 (peptide sequence: NNKEYLEFR, peptide start residue: 144)",0.432
4,"UniProt Q8BYC6 (peptide sequence: VLIDLIQR, peptide start residue: 285)",-1.67
5,"UniProt O35495 (peptide sequence: LADFGLAR, peptide start residue: 853)",-1.69
6,"UniProt P97742 (peptide sequence: IWMAMVK, peptide start residue: 149)",0.562
7,"UniProt P51174 (peptide sequence: SPAHGISLFLVENGMKGFIK, peptide start residue: 225)",0.439
8,"UniProt Q8C078 (peptide sequence: DIKPSNLLVGEDGHIK, peptide start residue: 312)",-3.1
9,"UniProt Q9DCQ2 (peptide sequence: VTMATHPDGFRLEGPLAAAHSSGPR, peptide start residue: 152)",-0.804
10,"UniProt P47802 (peptide sequence: EKYNADYDLSAR, peptide start residue: 77)",-0.346
11,"UniProt O70589 (peptide sequence: FTSSPGLSTEDLKR, peptide start residue: 48)",-2.83
12,"UniProt Q9CRD0 (peptide sequence: FKKLENSPLGEALR, peptide start residue: 102)",0.663
13,"UniProt Q8C0K5 (peptide sequence: GEHTYSGIIHAFK, peptide start residue: 164)",0.837
14,"UniProt Q8K0D0 (peptide sequence: SKLTENLVALK, peptide start residue: 140)",-2.51
15,"UniProt P98154 (peptide sequence: GGDPTHFHTVNVAQPVR, peptide start residue: 89)",-1.16
16,"UniProt P22315 (peptide sequence: LFLDRDLMTLPIQNK, peptide start residue: 91)",-1.03
17,"UniProt O89023 (peptide sequence: VNTEFMK, peptide start residue: 339)",-0.234
18,"UniProt Q9R257 (peptide sequence: FATVEVTDKPVDEALR, peptide start residue: 41)",-0.672
19,"UniProt P20444 (peptide sequence: LGCGPEGER, peptide start residue: 581)",-2.63
